The list is not random: actives were taken first. Their share in the collection is about 7.5%.
NPC1 promoter act = qHTS Assay for NPC1 Promoter Activators; Huh7 NPC1 promoter luciferase reporter, 24 h; Potency, µM (doses to about 9.22 µM), most hits filed as activators; AID 485313, 2010; actives 2.4% (n = 320,000); also: nearly all actives have a fitted effect of over 60% in size
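Luminescence read-out of NPC1 promoter-driven luciferase in stably transfected Huh7 cells; compounds delivered in DMSO and left 24 h at 37C, 5% CO2, qHTS titration format.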
SMN2 splice up = qHTS Assay for Enhancers of SMN2 Splice Variant Expression | HEK293 SMN2-luciferase splicing reporter, luminescence, 30-36 h | Potency, µM (top dose mostly 46.1 µM), actives largely listed as activators | actives 2.8% (n = 210,000) | AID 1458, 2008; also: nearly all actives have a fitted effect of over 55% in size
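qHTS luciferase splicing reporter: luminescence rises when SMN2 exon 7 is included in transfected HEK293 cells. Compound exposure lasted 30-36 h at 37C, with 4.5 mM final sodium butyrate as control, followed by a ONE-Glo read.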
Rab9 promoter act = qHTS Assay for Rab9 Promoter Activators | AID 485297, 2010 | actives 2.8% (n = 320,000) | Potency, µM (titrated, usually from 9.22 µM), actives largely listed as activators | Huh7 Rab9 promoter-luciferase reporter, luminescence, 24 h; also: nearly all actives have a fitted effect of over 60% in size
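Luminescence from Amplite-detected luciferase (10 minutes, ambient) reports Rab9 promoter activation. Before that, stable Rab9-luciferase Huh7 cells (1500/well, reduced-serum OP-MEM I plus 10% FBS) were exposed to compound for 24 hours at 37C.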
FLuc modulator = qHTS profiling assay for firefly luciferase inhibitor/activator using purifed enzyme and Km concentrations of substrates (counterscreen for miR-21 project); purified FLuc, Km substrates, luminescence inhibition; actives 6.9% (n = 360,000); Potency, µM (series often up to 57.5 µM), usual class: inhibitors; AID 588342, 2011; also: nearly all actives have a fitted effect of over 55% in size
Target sequence (P08659 whole entry, looked up): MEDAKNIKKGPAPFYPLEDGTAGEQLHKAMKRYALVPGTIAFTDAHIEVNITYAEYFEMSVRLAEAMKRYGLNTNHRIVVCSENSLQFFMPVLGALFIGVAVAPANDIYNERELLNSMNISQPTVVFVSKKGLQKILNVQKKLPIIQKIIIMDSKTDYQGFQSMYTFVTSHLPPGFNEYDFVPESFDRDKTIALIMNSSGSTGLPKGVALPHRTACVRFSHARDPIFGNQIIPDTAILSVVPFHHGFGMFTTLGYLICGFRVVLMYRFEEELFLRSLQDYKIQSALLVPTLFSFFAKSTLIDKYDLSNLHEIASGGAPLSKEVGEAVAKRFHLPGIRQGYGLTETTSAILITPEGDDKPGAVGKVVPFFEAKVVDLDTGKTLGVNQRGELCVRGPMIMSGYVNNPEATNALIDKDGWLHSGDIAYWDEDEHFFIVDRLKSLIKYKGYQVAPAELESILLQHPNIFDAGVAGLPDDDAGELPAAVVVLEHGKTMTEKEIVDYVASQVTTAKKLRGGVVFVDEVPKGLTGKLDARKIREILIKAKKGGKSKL
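Purified P. pyralis luciferase (10nM final) with 10uM D-luciferin and 10uM ATP (Km levels) in 50mM Tris acetate pH 7.5, 10mM Mg acetate, 0.01% Tween-20, 0.05% BSA; qHTS 6-point titration, ~60 µM downward; luminescence read.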
ELG1 genotox = qHTS screen for small molecules that induce genotoxicity in human embryonic kidney (HEK293T) cells expressing luciferase-tagged ELG1; HEK293T ELG1-luciferase reporter, luminescence, 16 h; Potency, µM (titrated, usually from 46 µM), hits mostly activators; actives 1.3% (n = 330,000); AID 504466, 2011; also: nearly all actives have a fitted effect of over 60% in size
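Quantitative HTS format in 1536-well plates. HEK293T ELG1-luciferase reporter cells receive test compound and are incubated 16 hr at 37 °C, 5% CO2; ONE-Glo added, 30 min room temperature, then luminescence read.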
A number is an active result; – = inactive; ? = inconclusive; · = no result given; [ ] = remark or other dose. Calls follow the shape of the dose curve; as a rule, active = well fitted curve in the direction sought with a large enough effect; inconclusive = small, poorly fitted or top-dose-only effect, or another doubt; inactive = no such curve, though single readings can be large; an effect the other way counts as inactive or inconclusive.

SMILES	NPC1 promoter act	SMN2 splice up	Rab9 promoter act	FLuc modulator	ELG1 genotox
c1ccc(CN2CCN(c3nc(-c4ccccc4)nc4ccccc34)CC2)cc1	–	–	–	–	–
CCn1c(SCC(=O)Nc2ccc(N3CCOCC3)c(Cl)c2)nnc1-c1ccc(N)cc1	–	–	–	13µM	–
O=C(NCC1(O)CCCCC1)C1CCC(=O)N(Cc2ccccc2F)C1 (stereo not given)	–	·	–	–	–
COC(=O)Cc1c(C)c2ccc(OC(C)C)cc2oc1=O	?	·	3.2µM	15µM	–
COc1cccc2[nH]c3ccccc3c(=O)c12	–	·	–	17µM	–
COc1ccc(-c2cc(C(=O)NCCc3ccccc3)c3cc(C(C)C)ccc3n2)cc1	·	·	·	–	·
O=[N+]([O-])c1nn(-c2ccccc2)n(O)c1=NCc1ccc2c(c1)OCO2	–	–	–	?	–
OC(CN1CCCC(C(F)(F)F)C1)c1ccccc1 (stereo not given)	–	·	–	–	–
COC(=O)c1c(-c2ccncc2)csc1NC(=O)c1ccoc1C	2.8µM	11µM	2µM	8.5µM	?
CSc1nc(N)n2nc(-c3ccccc3)cc2n1	2µM	·	2.2µM	3.4µM	10µM
COc1ccc(OCc2ccc(/C=N\NC(=O)c3sccc3C)o2)cc1	?	·	?	27µM	–
COc1cc(/C=N/Nc2ccc(Cl)nn2)cc(OC)c1O	–	·	–	13.5µM	–
Cc1ccc2[nH]c3c(NCCN4CCOCC4)ncnc3c2c1	–	–	–	?	–
CCc1ccc(-c2cc3c(=O)n(CC(=O)NCCCN4CCN(C)CC4)ncn3n2)cc1	2.8µM	·	2.8µM	2.4µM	?
Cc1cc(N=Nc2ccc(C)c(N=Nc3cc(C)c(N)cc3N)c2)c(N)cc1N	2.8µM	·	2.8µM	0.54µM	2.3µM
NC(=O)c1ccc(NC(=O)COC(=O)CC2CC3CCC2C3)cc1 (stereo not given)	·	·	·	·	–
CCOc1ccccc1NS(=O)(=O)c1c(C)noc1C	–	–	–	–	23µM
O=C(Nc1nc2c(s1)CCCC2)C1CCCN1C(=O)c1cccs1 (stereo not given)	–	–	–	–	–
C#CCOc1ccc(/C=C2/C(=O)NN(c3ccc(F)cc3)C2=O)cc1OC	–	·	–	1.9µM	–
CNc1nc(-c2ccc3c(c2)CCN3C(=O)CC(C)(C)C)c(C)s1	–	·	–	–	–
O=C(Nc1nnc(C2=COCCO2)o1)c1ccc(Cc2ccccc2)cc1	–	–	–	–	–
COc1ccc(C(=O)OCC(=O)c2ccc(C3CCCCC3)cc2)cc1	–	–	–	–	6.5µM
COc1ccc(NC(=O)O/N=C/c2c(C)nn(C(C)(C)C)c2C)cc1	0.35µM	·	0.32µM	0.38µM	1.6µM
CC(=O)N(CCCN(C)C)Cc1ccccn1	–	·	–	–	–
CCn1c(SCC(=O)Nc2nc3c(s2)CCCC3)nnc1-c1ccccc1	–	–	–	–	–
SMILES	NPC1 promoter act	SMN2 splice up	Rab9 promoter act	FLuc modulator	ELG1 genotox
CCn1cnc2sc(-c3ccccc3)cc2c1=O	1.3µM	10µM	2.8µM	6µM	3.7µM
CCN1C/C(=C/c2sccc2C)c2nc3ccccc3c(C(=O)O)c2C1	–	·	–	?	–
CC1=C(C(=O)OC2CCCC2)C(c2ccc(C)o2)C2=C(CC(c3cccs3)CC2=O)N1 (stereo not given)	–	–	–	–	–
O=C(NCCc1cccs1)C1CC(c2ccc([N+](=O)[O-])cc2)=NO1 (stereo not given)	3.55µM	?	2.51µM	13.5µM	?
N#C/C(=C\c1ccc(N2CCCCC2)o1)C(=O)Nc1cccc(Br)c1	2.51µM	–	2µM	2.69µM	?
CCOC(=O)c1c(C)nc(C)c(C(=O)OCC)c1-c1cccnc1	–	·	–	–	–
Cc1coc2cc3oc(=O)c(CC(=O)NCc4ccccc4)c(C)c3cc12	·	–	·	–	·
O=C(c1cc(-c2ccc(F)cc2)on1)N1CCCc2ccccc21	–	?	?	11µM	?
O=C(Cc1ccccc1)N/N=C/c1ccc(OCC(=O)Nc2ccccc2)cc1	–	–	–	–	–
COc1ccc2oc(=O)c(-c3nc(-c4cc(OC)c(OC)c(OC)c4)no3)cc2c1	·	·	·	–	·
Cc1cc(C)nc(NC(=O)/C=C/c2cccs2)c1	?	·	3.5µM	13µM	?
O=C(Nc1ncc(Cl)cc1Cl)c1c(F)cccc1Cl	–	–	–	–	–
O=c1c2cccc3c(N4CCOCC4)ccc(c32)c2nc3ccccc3n12	–	–	–	5.4µM	?
Cc1ccsc1/C=N/NC(=O)C(N)=O	–	?	–	?	–
Cn1ccs/c1=N\C(=O)Nc1cccc(C(F)(F)F)c1	?	·	–	23.9µM	–
Cc1ccc(NC(=O)N2CCCc3ccccc32)cc1C	–	·	–	21µM	?
CCCc1nn2cc(-c3ccc(C)c(C)c3)nc2s1	·	1.3µM	·	0.19µM	·
Cc1ccc(/C=N\NC(=O)c2cncc(Br)c2)o1	–	–	–	–	–
CCC(=O)Nc1cccc(-c2csc(-c3ccccc3)n2)c1	–	?	–	15.1µM	–
COc1ccc(-n2nc3cc(C)c(NC(=S)NC(=O)c4ccccc4C)cc3n2)cc1	–	–	–	2.39µM	?
Cc1cc(OCC(=O)NNC(=O)c2ccncc2)ccc1C(C)C	–	·	–	8.49µM	–
Cc1ccc(-c2cc(-c3cccs3)[nH]n2)c(O)c1	–	–	–	6.7µM	4.1µM
COc1ccccc1NS(=O)(=O)c1cc(N)ccc1N1CCCC1	·	·	·	·	–
O=C(N/N=C/c1ccsc1)c1cc(-c2cccs2)nc2ccccc12	–	?	–	9.53µM	–
COc1ccc(-c2nn(-c3ccccc3)cc2C(=O)O)cc1OC	–	–	–	15.1µM	–
SMILES	NPC1 promoter act	SMN2 splice up	Rab9 promoter act	FLuc modulator	ELG1 genotox
COc1ccc2c(c1)/C(=N/N1C(=O)c3ccccc3C1=O)C(=O)N2	–	–	–	–	–
COC(=O)CC(c1ccc(C#N)cc1)n1c(C)ccc1C (stereo not given)	–	·	–	–	–
COc1ccc(-c2cc(C(=O)NC3CCCC3)no2)cc1OC	?	–	–	–	–
CC(=O)NC1=NN(C(C)=O)C(c2ccc(C(C)C)cc2)S1 (stereo not given)	–	–	–	–	–
CCc1ccc(NC(=O)Cn2c(=O)n(Cc3ccccc3)c(=O)c3oc4ccccc4c32)cc1	·	·	·	–	·
CCOc1ccc2nc(NC(=O)COC)sc2c1	2µM	11µM	1.3µM	5.4µM	2µM
O=C(O)Cc1csc(Nc2cccc(Cl)c2)n1	–	–	–	–	–
CN1/C(=C\C=C2/SC(=S)N(CC(=O)O)C2=O)C(C)(C)c2ccccc21	–	–	–	17µM	–
CCOC(=O)C1CCN(Cc2ccc(OCc3ccccc3)cc2)CC1	–	·	–	–	–
C/C=C/c1ccc(OC(C)=O)c(OC)c1	–	–	–	–	–
O=C(Nc1ccc(SC(F)F)cc1)C1=COCCO1	1.3µM	11µM	1µM	4.8µM	2.6µM

High-throughput results: PubChem BioAssay, National Center for Advancing Translational Sciences (NCATS)
